The list is not random: actives were taken first. Their share in the collection is about 6.8%.
UCHL1 inh = inhibitors of human UCHL1 deubiquitinase; inhibition, % at 20 µM; purified UCHL1, Ub-rhodamine cleavage fluorescence; Ubiquitin carboxyl-terminal hydrolase isozyme L1 (Homo sapiens), P09936; AID 1645859, 2021; hit rate 0.2% among 47,000
USP10 inh = inhibitors of human USP10 deubiquitinase. Ubiquitin carboxyl-terminal hydrolase 10 (Homo sapiens), Q14694. hit rate 1.1% among 47,000. purified USP10, Ub-rhodamine fluorescence, 60 min. inhibition, % at 20 µM
OTUD3 block = inhibitors of human OTUD3 deubiquitinase; OTU domain-containing protein 3 (Homo sapiens), Q5T2D3; hit rate 0.7% among 47,000; inhibition, % at 25 µM; AID 1645858, 2021; purified OTUD3, Ub-rhodamine fluorescence, 2 h
Target sequence (Q5T2D3 whole entry, looked up, the tested form may be a part): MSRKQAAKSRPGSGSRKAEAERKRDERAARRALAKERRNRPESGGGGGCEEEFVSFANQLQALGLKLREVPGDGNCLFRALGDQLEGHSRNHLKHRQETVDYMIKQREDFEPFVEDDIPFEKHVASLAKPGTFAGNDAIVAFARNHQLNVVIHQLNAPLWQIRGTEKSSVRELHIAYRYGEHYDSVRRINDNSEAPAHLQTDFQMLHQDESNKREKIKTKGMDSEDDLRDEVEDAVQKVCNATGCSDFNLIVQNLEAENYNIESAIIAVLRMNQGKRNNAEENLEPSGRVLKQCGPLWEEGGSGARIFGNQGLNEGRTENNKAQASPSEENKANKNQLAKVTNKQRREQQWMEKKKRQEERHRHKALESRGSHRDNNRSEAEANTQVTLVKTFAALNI
USP7 block = inhibitors of human USP7 deubiquitinase. purified USP7, Ub-rhodamine cleavage fluorescence. hit rate 0.3% among 47,000. inhibition, % at 20 µM
USP8 block = inhibitors of human USP8 deubiquitinase | AID 1645853, 2021 | purified USP8, Ub-rhodamine cleavage fluorescence, 30 min | inhibition, % at 20 µM | hit rate 4.2% among 47,000 | Ubiquitin carboxyl-terminal hydrolase 8 (Homo sapiens), P40818
USP28 block = inhibitors of human USP28 deubiquitinase; Ubiquitin carboxyl-terminal hydrolase 28 (Homo sapiens), Q96RU2; purified USP28, Ub-rhodamine cleavage fluorescence, 30 min; inhibition, % at 25 µM; hit rate 3% among 47,000; AID 1645857, 2021
A number is an active result; - = inactive; . = not tested or not shown. Cut-off read from the data, not from the text of the source: active = inhibition above about 30%; inactive = the rest.

SMILES	UCHL1 inh	USP10 inh	OTUD3 block	USP7 block	USP8 block	USP28 block
COc1ccccc1-c1c(NC(=O)C2CCCCC2)n(C)c2ccccc2c1=O	-	-	-	-	-	-
CCCCc1nc2sc3c(NCCN4CCOCC4)ncnc3c2c2c1CCC2	-	-	-	-	-	83
Cc1cccc(NC(=O)CN2CCC(c3nc(-c4ccncc4)no3)CC2)c1	-	-	-	-	-	-
CC(=O)NC(Cc1ccc(F)c(F)c1)C(=O)NC1CCN(C(=O)C2CCCCC2)CC1 (centres undefined)	-	-	-	-	-	-
COC(=O)c1ccc(O)c(O)c1	-	-	-	-	-	-
Cc1cc(C)cc(NC(=O)N2CCc3[nH]cnc3C2c2ccncc2)c1 (centres undefined)	-	-	-	-	-	-
Cc1ccc(-c2nc(C)sc2CC(=O)Nc2ccccc2N2CCOCC2)cc1	-	-	-	-	-	-
CC1CN(C(=O)c2cccn(Cc3c(Cl)cccc3Cl)c2=O)CC(C)O1 (centres undefined)	-	-	-	-	-	-
O=S1(=O)Cc2cnc(NCC3CC3)nc2[C@H]2CN(Cc3ccccc3)C[C@H]21	-	-	-	-	-	-
COc1ccc(OC)c(CCNC(=O)c2ccc(CSc3nc4ccncc4[nH]3)cc2)c1	-	-	-	-	-	-
CCN(C=C1NC(=O)c2ccccc2N1)CC(=O)Nc1cc(Cl)ccc1-n1cncn1	-	-	-	-	-	-
COc1cccc(CNC(=O)C2(C)CCN(c3ccc(C)nn3)CC2)c1	-	-	-	-	-	-
CCc1ccc(OC(C)C(=O)Nc2ccc3nsnc3c2)cc1 (centres undefined)	-	-	-	-	66	-
COc1cc2c(c(OC)c1OC)-c1ccc(N3CCN(c4cccc(Cl)c4)CC3)c(=O)cc1[C@@H](NC(C)=O)CC2	-	-	-	-	55	-
O=C(NCCN1CCCCC1)c1[nH]nc2c1COc1ccccc1-2	-	-	-	-	-	-
Cc1ccc(-c2nc(CN3C(=O)NC4(CCCc5ccccc54)C3=O)cs2)cc1 (centres undefined)	-	-	-	-	-	-
COc1ccc(CCNc2nc3c(-c4ccccc4)nnn3c3ccccc23)cc1OC	-	-	-	-	44	-
O=C(Nc1ccc2c(c1)OCO2)C1CCN(C(=O)c2ccc3n[nH]nc3c2)CC1	-	-	-	-	36	45
CC1CCCCN1C(=O)CSc1nnc(Cc2ccccc2)n1Cc1ccccc1 (centres undefined)	-	-	-	-	-	-
CCOC(=O)c1ccc(OCC2c3cc(OC)c(OC)cc3CCN2C(=O)C(C)Oc2ccccc2)cc1 (centres undefined)	-	-	-	-	85	-
Cc1ccc2c(Sc3ccc(Cl)cc3)c(C(=O)N3CCC4(CC3)OCCO4)[nH]c2c1	-	-	-	-	-	32
O=C(NCc1ccc(F)cc1)c1cccc(Nc2nc3ccccc3n3cnnc23)c1	-	38	67	-	-	75
Cc1cccc(OCC(=O)N(C)Cc2cc(=O)[nH]c3ccccc23)c1	-	-	-	-	30	-
COc1cccc(-n2c(CNCc3cccnc3)nc3ccc([N+](=O)[O-])cc3c2=O)c1	-	-	-	-	-	36
CCOC(=O)C1CCN(Cc2nc3ccc([N+](=O)[O-])cc3c(=O)n2-c2cc(OC)cc(OC)c2)CC1	-	-	-	-	-	-
SMILES	UCHL1 inh	USP10 inh	OTUD3 block	USP7 block	USP8 block	USP28 block
CC(CNC(=O)CCC1=NS(=O)(=O)c2ccccc2N1)c1ccccc1 (centres undefined)	-	-	-	-	-	-
CCOc1ccc(NC(=O)N2CCC(c3cc4n(n3)CCCNC4=O)CC2)cc1	-	-	-	-	-	-
COC(=O)c1cccc(NC(=O)c2ccc(OC)c(S(=O)(=O)N3CCCc4ccccc43)c2)c1	-	-	-	-	-	-
O=C(Cc1cccnc1)Nc1ccc(N2CCN(C3CCCC3)C2=O)nc1	-	-	-	-	37	-
CN(C)c1ccc(C2C3=C(CC(C)(C)CC3=O)Nc3ccccc3N2C(=O)Cc2ccc(Cl)cc2)cc1 (centres undefined)	-	-	-	-	30.5	-
COc1cccc(NC(=O)[C@H](C)NC(=O)c2cc3c(OC)c(OC)ccc3[nH]2)c1	-	-	-	-	81	-
COc1nccnc1NC1CCN(C(=O)c2ccc(C#N)cc2)CC1	-	-	-	-	-	-
O=C(CSc1cc(N2CCCCC2)ncn1)Nc1ccc2c(c1)OCCO2	-	-	-	-	-	49
COc1ccc(N2CCN(CC3C(=O)O[C@@H]4CC5=CCC[C@H](C)[C@@]5(C)[C@@H](O)[C@H]34)CC2)cc1 (some centres undefined)	-	-	-	-	-	-
CCC(C)n1c(SCC(=O)Nc2cc(OC)c([N+](=O)[O-])cc2C)nnc1-c1cccc(S(=O)(=O)N2CCOCC2)c1 (centres undefined)	-	-	-	-	-	-
Cc1ccc(C(=O)c2cn(CC(=O)Nc3ccc4c(c3)OCO4)c3ccccc3c2=O)cc1	-	57.4	-	33.4	90.1	-
Cc1ccc2nc(CCc3ccc(NS(=O)(=O)c4cccc(Cl)c4C)cc3)[nH]c2c1	-	-	-	-	-	52
COc1ccc(OC)c(NC(=O)c2ccc(-n3nnnc3SC)cc2)c1	-	-	-	-	-	-
O=C(NC1CC1)C1CCCN(c2ccc3cc(S(=O)(=O)N4CCCC4)ccc3n2)C1 (centres undefined)	-	-	-	-	-	-
NC(N)=NCCC(=O)N1CCn2nc(-c3ccc4ccccc4c3)cc2C1	-	-	-	-	-	45
Cn1c(SCC(=O)N2CCCCC2)nnc1-c1ccc2c(c1)OCCO2	-	-	-	-	-	-
COCCN(C)C(=O)c1c2c(NCC3CC3)ncnc2n2ccccc12	-	-	-	-	31	-
O=C(Cn1c(=O)n(-c2ccccc2)c(=O)c2ccc(C(=O)NCc3ccc4c(c3)OCO4)cc21)NCCC1=CCCCC1	-	32	58	-	75	41
O=C(Nc1ccc2c(c1)OCCO2)C1CCC(Cn2cnc3ccccc3c2=O)CC1 (centres undefined)	-	51	-	-	-	92
CCOCc1ccc(C(=O)N[C@H](C)c2nc3cc(-c4ccc(OC)cc4)ncn3n2)cc1	-	35	-	-	-	-
CC(C)N1CC[C@@H]2[C@H]1C(=O)NC[C@H](CCC(=O)N1CCN(c3ccccn3)CC1)N2C	-	-	-	-	62	42
CCOc1ccc2c(c1)c(=O)c(C(=O)c1ccc(F)cc1)cn2CC(=O)Nc1ccccc1	-	-	-	-	38	-
O=c1cc(CN2CCc3ccccc32)cc[nH]1	-	-	-	-	33	-
Cc1ccc(F)cc1NC(=O)Cc1nnc(-c2ccc3ncccc3c2)o1	-	-	-	-	55.8	-
Cc1ccc2nc(CN3CCN(C(=O)Nc4ccccc4F)CC3)oc2c1	-	-	-	-	-	-
